PubChem BioAssay (NCATS)
“And” between values parts separate entries of the source, which are not always exact repeats. Identical values can stand only once. Results filed as inconclusive are left out. The source made the active and inactive calls. Calls follow the shape of the dose curve; as a rule, active = well fitted curve in the direction sought with a large enough effect; inconclusive = small, poorly fitted or top-dose-only effect, or another doubt; inactive = no such curve, though single readings can be large; an effect the other way counts as inactive or inconclusive.

Legend:
[1] = Confirmatory screen GU Rhodamine qHTS for Zika virus inhibitors qHTS (AID 1347157); conditions: purified enzyme assay, Rhodamine110 substrate fluorescence, 15 min; also: potency is read from the fitted curve at half-maximal effect; nearly all actives have a fitted effect of over 70% in size
Procedure, shortened: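 Percent inhibition derives from the 15-min fluorescence change (ex 480, em 540 nm), normalized to no-enzyme and no-inhibitor wells. Reactions contained 25 nM NS2B-NS3 complex and 1.5 microM substrate in 10 mM Tris-HCl pH 8.0.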

[2] = tested on: Zika virus NS2B-NS3 protease (unlinked complex); assay: Primary screen GU Rhodamine qHTS for Zika virus inhibitors: Unlinked NS2B-NS3 protease assay (AID 1347159); conditions: Recombinant ZIKV NS2B-NS3 protease, Rhodamine110 substrate fluorescence; series mostly up to 107 µM; also: nearly all actives have a fitted effect of over 60% in size; also: potency is read from the fitted curve at half-maximal effect; as to activity change, negative = inhibition: % is scaled to controls: 0 for no effect and ±100 for the full control effect
Procedure, shortened: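 A qHTS format was used, with compound concentrations ranging up to 114 microM. Each compound was preincubated with 25 nM NS2B-NS3 protease, and the substrate was then added at 1.5 microM. Curves were fitted with a 4-parameter Hill model.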

[3] = Tertiary RLuc qRT-PCR qHTS assay for Zika virus inhibitors (AID 1347169); conditions: infected Vero cells, reporter luminescence, 48-72 h; series mostly up to 45.9 µM; also: nearly all actives have a fitted effect of over 55% in size; also: potency is read from the fitted curve at half-maximal effect; as to activity change, negative = inhibition: top concentration of the series differs between compounds; % is scaled to controls: 0 for no effect and ±100 for the full control effect
Procedure, shortened: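 Orthogonal cell-based infection assay using recombinant ZIKV-RLuc (Cambodian) in Vero cells; compound added prior to virus at MOI 1-2. Incubation lasts 48-72 hrs at 37 degrees C before live-cell Renilla substrate is added and luminescence measured.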

[4] = Confirmatory screen NINDS Rhodamine qHTS for Zika virus inhibitors (AID 1347161); conditions: purified enzyme assay, Rhodamine110 substrate fluorescence, 15 min; also: potency is read from the fitted curve at half-maximal effect; nearly all actives have a fitted effect of over 60% in size
Procedure, shortened: (§1)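 Kinetic fluorescence (Ex 480 nm, Em 540 nm) over 15 min with 1.5 microM Rhodamine110 peptide and 25 nM linked protease.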

[5] = tested on: Zika virus NS2B-NS3 protease (linked construct); assay: Confirmatory screen NINDS AMC qHTS for Zika virus inhibitors (AID 1347152); conditions: Purified linked NS2B-NS3, AMC substrate fluorescence; series mostly up to 56.6 µM; also: potency is read from the fitted curve at half-maximal effect; nearly all actives have a fitted effect of over 70% in size
Procedure, shortened: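 In this dose-response qHTS, AMC release from 10 microM Bz-Nle-KRR-AMC by 1 nM linked protease is measured over 15 minutes (about 20% conversion) at pH 8.0. Percent inhibition is fitted to a 4-parameter Hill curve.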

[6] = tested on: Zika virus NS2B-NS3 protease (unlinked complex); assay: Confirmatory screen GU AMC qHTS for Zika virus inhibitors (AID 1347153); conditions: Recombinant NS2B-NS3 protease, AMC substrate fluorescence;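 also: enzyme at 25 nM with substrate at 10 µM below its Km of 18.3 µM; potency is read from the fitted curve at half-maximal effect; nearly all actives have a fitted effect of over 70% in size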
Procedure, shortened: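 Fluorescence change (ex 340/em 450 nm) over 15 min, ~20% substrate conversion, normalized to no-inhibitor and no-enzyme controls, then Hill-fitted. Unlinked protease at 25 nM; AMC peptide 10 µM.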

[7] = ZIKV-mCherry secondary qHTS for Zika virus inhibitors (AID 1347158); conditions: Vero cells, ZIKV-mCherry infection imaging, 48-72 h; series mostly up to 49.2 µM; also: top concentration of the series differs between compounds
Procedure, shortened: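 Vero cells (5,000/well) were given compound, then infected with ZIKV-mCherry at MOI 1 for 48–72 h at 37 °C. After PFA fixation and Hoechst staining, imaging gave percent mCherry-positive cells. The positivity threshold was RFU above 450, 3 SD over negative controls.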

[8] = tested on: Zika virus NS2B-NS3 protease (linked construct); assay: Primary screen NINDS Rhodamine qHTS for Zika virus inhibitors (AID 1347160); conditions: purified NS2B-NS3 protease, Rhodamine110 substrate fluorescence; series mostly up to 57.1 µM; also: nearly all actives have a fitted effect of over 55% in size; also: potency is read from the fitted curve at half-maximal effect
Procedure, shortened: as §1

[9] = tested on: Zika virus NS2B-NS3 protease (linked); assay: 384 well plate NINDS AMC confirmatory qHTS for Zika virus inhibitors (AID 1347163); conditions: Recombinant NS2B-NS3 protease, Ac-VKTGKR-AMC fluorescence; series mostly up to 100 µM; also: potency is read from the fitted curve at half-maximal effect; nearly all actives have a fitted effect of over 50% in size
Procedure, shortened: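 Linked NS2B-NS3 protease (final 5 nM, 30 nM or 60 nM) was preincubated with compounds (final up to 1 mM) for ~15 minutes. Ac-VKTGKR-AMC substrate (final 30 microM) then reacted for 25 minutes at room temperature in the dark. Fluorescence (ex 355/em 460 nm) was normalized to no-enzyme and no-inhibitor controls.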

[10] = tested on: Zika virus NS2B-NS3 protease (linked construct); assay: 384 well plate NINDS Rhodamine confirmatory qHTS for Zika virus inhibitors (AID 1347164); conditions: rhodamine-110 peptide substrate fluorescence; series mostly up to 100 µM; also: nearly all actives have a fitted effect of over 65% in size; also: potency is read from the fitted curve at half-maximal effect;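 as to activity change, negative = inhibition: top concentration of the series differs between compounds; plate controls were no-inhibitor control for no effect and no-enzyme control for full effect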
Procedure, shortened: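 Compounds are incubated about 15 minutes with linked protease (5, 30 or 60 nM final). Rhodamine 110-tagged Ac-LKRR substrate (10 microM final) is added and fluorescence measured after 25 minutes.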

[11] = Vero cells viability qHTS for Zika virus inhibitors (AID 1347167); conditions: cytotoxicity counter-screen (Zika); series mostly up to 45.9 µM; also: % is scaled to controls: 0 for no effect and ±100 for the full control effect
Procedure, shortened: (§2)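 Counter-screen for cytotoxicity of hits from NS2B-NS3 protease qHTS. Overnight-attached cells (2.5 x 10^5 cells/mL, DMEM/4% FBS) were dosed in titration, incubated 24 to 48 hours, then assayed by CellTiter Glo.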

[12] = HepG2 cells viability qHTS for Zika virus inhibitors (AID 1347168); conditions: Zika counter-screen; series mostly up to 45.9 µM; also: % is scaled to controls: 0 for no effect and ±100 for the full control effect
Procedure, shortened: as §2

CC1(C)CC[C@]2(C(=O)O[C@@H]3O[C@H](CO)[C@@H](O)[C@H](O)[C@H]3O)CC[C@]3(C)C(=CCC4[C@@]5(C)C[C@@H](O)[C@H](O)[C@@](C)(CO)C5CC[C@]43C)C2C1 (stereo not given in full)
inactive: Potency [2] | Potency [3]
active: Potency [1] 11.7 µM

CC(=O)OC[C@@]12[C@H](O)C[C@@H](C)[C@]3(C[C@@H](c4ccoc4)OC3=O)[C@H]1C[C@H](O)C[C@]21CO1
inactive: Potency [2]

CCCCS(=O)(=O)Nc1ncnc(OCCOc2ncc(Br)cn2)c1-c1ccc(Br)cc1
inactive: Potency [2] | Potency [3]
active: Potency [1] 22.1 µM | Potency [4] 35 µM

CC(C)C(=O)c1cn(CC(=O)COc2ccc(Oc3ccccc3)cc2)c2ccc(C(=O)O)cc12
inactive: outcome [7] | Potency [10] | outcome [11] | outcome [12]
active: Potency [5] 44.1 µM | Potency [6] 44.1 µM | Potency [1] 8.79 µM | Potency [2] 8.91 µM | Potency [8] 8.91 µM | Potency [4] 5.55 µM | Potency [9] 44.7 µM | Potency [3] 18.6 µM

O=S(=O)(O)c1ccc2c(N=Nc3ccc(S(=O)(=O)O)c4ccccc34)c(O)c(S(=O)(=O)O)cc2c1
inactive: outcome [7] | Potency [3]
active: Potency [6] 31.2 µM | Potency [1] 10 µM | Potency [4] 3.16 µM | Potency [9] 63.1 µM and 79.4 µM | Potency [10] 15.8 µM and 12.6 µM

O=C(O)c1ccc(CCCc2ccc(OCCc3ccc(F)cc3)cc2)o1
active: Potency [5] 44.1 µM | Potency [6] 49.4 µM | Potency [1] 3.12 µM | Potency [2] 4.47 µM | Potency [8] 3.98 µM | Potency [4] 2.78 µM | Potency [9] 5.01 µM
inactive: Potency [10] | outcome [11] | outcome [12]

O=S(=O)(O)c1cc(O)c2c(N=Nc3ccc(Nc4ccccc4)c4c(S(=O)(=O)O)cccc34)cc(S(=O)(=O)O)cc2c1
inactive: activity change, negative = inhibition [3] -4.11% [at 1.74 µM]
active: Potency [1] 2.82 µM | Potency [4] 5.62 µM | Potency [9] 12.6 µM | Potency [10] 6.31 µM

C[C@@H]1O[C@@H](O[C@@H]2[C@@H](O)[C@H](O[C@@H]3[C@@H](O)[C@@H](O)[C@H](O[C@H]4[C@H](OC(=O)[C@]56CCC(C)(C)C[C@H]5C5=CCC7[C@@]8(C)C[C@H](O)[C@H](O[C@@H]9O[C@@H](C)[C@H](O)[C@@H](O)[C@H]9O)[C@@](C)(CO)C8CC[C@@]7(C)[C@]5(C)C[C@H]6O)O[C@H](C)[C@H](O)[C@@H]4O)O[C@H]3C)OC[C@H]2O)[C@H](O)[C@H](O)[C@H]1O (stereo not given in full)
inactive: activity change, negative = inhibition [2] -9.55% [at 19.1 µM]

O=C(/C=C/c1c(C(=O)O)[nH]c2cc(Cl)cc(Cl)c12)Nc1ccccc1
inactive: outcome [7] | outcome [11] | outcome [12] | Potency [3]
active: Potency [5] 44.1 µM | Potency [6] 44.1 µM | Potency [1] 2.78 µM | Potency [2] 3.55 µM | Potency [8] 3.16 µM | Potency [4] 2.48 µM | Potency [9] 1.12 µM | Potency [10] 8.91 µM

OC[C@H]1O[C@@H](Oc2ccc(O)c3cccc(O)c23)[C@H](O)[C@@H](O)[C@@H]1O
active: Potency [1] 4.85 µM | Potency [2] 10 µM | Potency [4] 6.1 µM
inactive: Potency [8] | Potency [3]

CCOc1ccc(-c2ccc(Cn3c(CC(C)(C)C(=O)O)c(SC(C)(C)C)c4cc(OCc5ccc(C)cn5)ccc43)cc2)cn1
inactive: Potency [10] | outcome [11] | outcome [12]
active: Potency [5] 7.84 µM | Potency [1] 1.75 µM | Potency [2] 2.51 µM and 2.82 µM | Potency [8] 3.16 µM | Potency [4] 2.21 µM | Potency [3] 5.23 µM

O=C(O)c1cnn(-c2nc3cc(OC(F)(F)F)c(Cl)cc3[nH]2)c1
active: Potency [5] 40.3 µM | Potency [6] 32 µM | Potency [1] 12.7 µM | Potency [2] 5.01 µM | Potency [8] 2 µM | Potency [4] 5.69 µM | Potency [10] 0.794 µM
inactive: outcome [7] | outcome [11] | outcome [12]

COC(=O)C1=CO[C@@H](O[C@@H]2O[C@H](CO)[C@@H](O)[C@H](O)[C@H]2O)[C@@H]2[C@@H](C)[C@@H](O)C[C@H]12
inactive: Potency [2]
